Hits are enriched below; roughly 21% of the tested compounds scored in any of these assays.
Pf growth 96h: Primary qHTS for delayed death inhibitors of the malarial parasite plastid, 96 hour incubation; P. falciparum luciferase reporter growth, 96 h; Potency, µM (top dose mostly 28.7 µM), inactives show at the top dose activity change, negative = inhibition, most hits filed as inhibitors; 6.9% of 320,000 active; AID 504834, 2011; active means well fitted inhibition curve with a large enough effect; inconclusive means small, poorly fitted or top-dose-only effect, or another doubt; inactive means no such curve, though single readings can be large or run the other way; further: potency means the concentration at half of the fitted maximal effect; on the % scale 0 is the no-effect control and ±100 the full control effect
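Parasite growth measured via integrated firefly luciferase reporter in P. falciparum. Infected erythrocytes at 2% hematocrit, 0.05% parasitemia final were treated 96 hours at 37 C under 5% CO2, and luminescence was read.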
Shiga toxin inh: A qHTS for Small Molecule Inhibitors of Shiga Toxin; Vero cells, Shiga toxin protein synthesis inhibition reporter; inhibition, % at 38.7 µM; 9.2% of 290,000 active; in the data active means inhibition mostly above about 28%, no sharp cut-off; inactive means mostly below about 43%; further: 0% is about no effect
Pf growth 48h: Primary qHTS for delayed death inhibitors of the malarial parasite plastid, 48 hour incubation | P. falciparum luciferase growth in erythrocytes, 48 h | Potency, µM (titrated, usually from 28.7 µM), for the others: at the top dose activity change, negative = inhibition, most hits filed as inhibitors | 5.9% of 310,000 active | AID 504832, 2011; active means well fitted inhibition curve with a large enough effect; inconclusive means small, poorly fitted or top-dose-only effect, or another doubt; inactive means no such curve, though single readings can be large or run the other way; further: potency means the concentration at half of the fitted maximal effect; on the % scale 0 is the no-effect control and ±100 the full control effect
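In quantitative HTS format, infected erythrocytes bearing luciferase-reporter parasites were treated for a single generation at 37 C. Luminescence after adding detection reagent served as the growth measure.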
SARS PLP yeast: qHTS of Yeast-based Assay for SARS-CoV PLP. AID 485353, 2010. S. cerevisiae expressing SARS-CoV PLpro, growth rescue. 0.19% of 330,000 active. Potency, µM (highest dose often 32.9 µM), inactives show top-dose activity, positive = growth rescue, usual class: activators; further: potency means the concentration at half of the fitted maximal effect; 0% is about no effect; nearly all actives have a fitted effect of over 55% in size
NS1 inh: qHTS Assay for Inhibitors of Influenza NS1 Protein Function; Potency, µM (highest dose often 46.1 µM), without a hit: at the highest dose activity, positive = more growth; 0.4% of 270,000 active; further: potency means the concentration at half of the fitted maximal effect; actives are rising curves; nearly all actives have a fitted effect of over 50% in size
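A cell-based growth assay was used: compounds that relieve NS1-induced slow growth of budding yeast raise OD600. Assay medium was yeast nitrogen base with ammonium sulphate and -URA supplement, pH 6.0, with 2% galactose.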
Cycloheximide cs: Cycloheximide Counterscreen for Small Molecule Inhibitors of Shiga Toxin; cell reporter, cycloheximide protein synthesis inhibition counterscreen; max response, %; 12% of 300,000 active; AID 2314, 2010; in the data active means max response mostly above about 13%, no sharp cut-off; inactive means mostly below about 14%; further: read at 38.3 µM for the half of the compounds with a filed dose; 0% is about no effect
* hit, by the source's call. Unless noted, the call rests on the fitted dose curve.

How did O=C(c1cc2c(=O)n3ccccc3nc2s1)N1CCOCC1 do in these assays?
Pf growth 96h: 5.2µM*; Shiga toxin inh: 39*; Pf growth 48h: 111%; SARS PLP yeast: -1%; NS1 inh: 3%; Cycloheximide cs: 22*

Results for Cc1ccccc1OCc1nnc(SCC(=O)Nc2ccc(N3CCOCC3)c(Cl)c2)n1C ?
Pf growth 96h: inconclusive; Shiga toxin inh: -4; SARS PLP yeast: 0%; NS1 inh: -3%; Cycloheximide cs: 12

How did CCOC(=O)c1cccc(NC(=O)CSc2nnnn2CC)c1 do in these assays?
Pf growth 96h: -8%; Shiga toxin inh: 7; Pf growth 48h: -3%; SARS PLP yeast: -5%; NS1 inh: -5%; Cycloheximide cs: -3

What do the screens show for `Cc1cc(-c2ccc(F)cc2)nc2cc(C(N)=O)nn12`?
Pf growth 96h: inconclusive; Shiga toxin inh: -4; SARS PLP yeast: -7%; NS1 inh: 3%; Cycloheximide cs: 0

Results for COc1ccc(CC(=O)OCC(=O)Nc2ccc(Br)cc2)cc1 ?
Pf growth 96h: 40%; Shiga toxin inh: -4; Pf growth 48h: 5%; SARS PLP yeast: 2%; NS1 inh: 1%; Cycloheximide cs: -1

What do the screens show for `CCOC(=O)c1ccc(NS(=O)(=O)c2c(C)nc3sccn3c2=O)cc1`?
Pf growth 96h: 10µM*; Shiga toxin inh: 1; Pf growth 48h: 31%; SARS PLP yeast: 1%; NS1 inh: 1%; Cycloheximide cs: 2

What do the screens show for `Cc1c(-c2ccc(Cl)cc2Cl)nc2ccccc2c1C(=O)NCCN1CCOCC1`?
Pf growth 96h: inconclusive; Shiga toxin inh: -11; Pf growth 48h: inconclusive; SARS PLP yeast: 1%; NS1 inh: -13%; Cycloheximide cs: -3

Results for O=C(NCCOc1ccc(F)cc1)C1CCN(S(=O)(=O)c2ccccc2)CC1 ?
Pf growth 96h: 0%; Shiga toxin inh: 14; Pf growth 48h: 13%; SARS PLP yeast: -2%; NS1 inh: -9%; Cycloheximide cs: -5

How did Cn1c(SCc2ccc(Cl)cc2Cl)nc(C(F)(F)F)cc1=O do in these assays?
Pf growth 96h: 20%; Shiga toxin inh: 34; Pf growth 48h: 42%; SARS PLP yeast: 3%; NS1 inh: 7%; Cycloheximide cs: -3

Results for O=C(O)c1ccccc1CN1CCC[C@@H](C(=O)O)C1 ?
NS1 inh: 11%

Results for CC(=O)c1ccc(N(C(=O)c2ccco2)C(C(=O)NC2CCCC2)c2cccs2)cc1 (stereo not given) ?
Pf growth 96h: inconclusive; Shiga toxin inh: 26; Pf growth 48h: inconclusive; SARS PLP yeast: 1%; NS1 inh: 6%; Cycloheximide cs: 29*

How did CC(=O)c1cn(CCOc2ccccc2C)c2ccccc12 do in these assays?
Pf growth 96h: 0%; Shiga toxin inh: 13; Pf growth 48h: 3.3µM*; SARS PLP yeast: 0%; NS1 inh: -21%; Cycloheximide cs: -2

What do the screens show for `Cc1ccc(-c2cc(C(=O)N3CCOCC3)no2)cc1`?
Pf growth 96h: 27%; Shiga toxin inh: 29; Pf growth 48h: 27%; SARS PLP yeast: 0%; NS1 inh: -1%; Cycloheximide cs: 12

What do the screens show for `C#CCOCCOCCOCCNc1nc(N2CCN(C(=O)CCCCCCCCCCNC(=O)[C@H]([C@@H](C)CC)n3cc(CCCCCN)nn3)CC2)nc(N2CCN(C(=O)CCCCCCCCCCNC(=O)[C@H](CCCCN)n3cc(CCCC(=O)O)nn3)CC2)n1`?
Pf growth 96h: inconclusive; Pf growth 48h: 12µM*; SARS PLP yeast: -1%

What do the screens show for `Cc1cc(C)c(C)c(OCCCCN(C)Cc2ccccc2)c1`?
Pf growth 96h: 13µM*; Pf growth 48h: inconclusive; SARS PLP yeast: -7%; NS1 inh: -24%; Cycloheximide cs: -5

How did COc1ccc(/C(C)=N/Nc2ccccc2Cl)c(O)c1 do in these assays?
Pf growth 96h: 208%; Shiga toxin inh: 48*; Pf growth 48h: 114%; SARS PLP yeast: 0%; NS1 inh: -1%; Cycloheximide cs: 37*

Results for Cc1cc(C)cc(OCC(=O)N/N=C/c2ccccn2)c1 ?
Pf growth 96h: 5%; Shiga toxin inh: -7; Pf growth 48h: -3%; SARS PLP yeast: -2%; NS1 inh: 1%; Cycloheximide cs: 11

Results for CNc1nn(-c2cccc(Cl)c2)nc1N ?
Pf growth 96h: 0%; Shiga toxin inh: 90*; Pf growth 48h: 139%; SARS PLP yeast: -28%; NS1 inh: inconclusive; Cycloheximide cs: 47*

How did CC(C)COC(=O)c1cc(=O)[nH]c2ccccc12 do in these assays?
Pf growth 96h: -20%; Shiga toxin inh: 28; Pf growth 48h: -3%; SARS PLP yeast: -7%; NS1 inh: -7%; Cycloheximide cs: 3

How did O=C1CSC(c2ccc(F)cc2)N1c1c(F)cccc1F (stereo not given) do in these assays?
Pf growth 96h: 2%; Shiga toxin inh: 22; Pf growth 48h: -3%; SARS PLP yeast: 1%; NS1 inh: 2%; Cycloheximide cs: 21*

Results for CNc1c(NS(=O)(=O)c2ccc(CC(C)C)cc2)c(=O)oc2ccccc12 ?
Pf growth 96h: 124%; Shiga toxin inh: -12; Pf growth 48h: 3%; SARS PLP yeast: -3%; NS1 inh: -11%; Cycloheximide cs: 1

Results for Fc1ccc(OCc2nc(-c3cccs3)no2)cc1 ?
Pf growth 96h: 20%; Shiga toxin inh: 110*; Pf growth 48h: 107%; SARS PLP yeast: -1%; NS1 inh: -5%; Cycloheximide cs: 41*

What do the screens show for `O=C(OCc1ccc(C(=O)c2ccccc2)cc1)c1cccc(-c2nnc(-c3ccccc3)o2)c1`?
Pf growth 96h: 167%; Shiga toxin inh: 64*; Pf growth 48h: 34%; SARS PLP yeast: -3%; NS1 inh: 14%; Cycloheximide cs: 22*

Results for CCC(=O)Nc1nn(CC(C)C)c2nc3ccc(C)cc3cc12 ?
Pf growth 96h: inconclusive; Shiga toxin inh: -7; Pf growth 48h: inconclusive; SARS PLP yeast: -1%; NS1 inh: 1%; Cycloheximide cs: -7

How did CN(Cc1nc2ccccc2n1C)S(=O)(=O)c1ccc(F)cc1 do in these assays?
Pf growth 96h: 4.7µM*; Shiga toxin inh: 26; Pf growth 48h: 23%; SARS PLP yeast: 5%; NS1 inh: -5%; Cycloheximide cs: 16*

Results for CN(c1nc2ccccc2nc1Cl)S(=O)(=O)c1ccccc1 ?
Pf growth 96h: 40%; Shiga toxin inh: 45*; Pf growth 48h: 35%; SARS PLP yeast: -3%; NS1 inh: -5%; Cycloheximide cs: 27*

How did COc1ccccc1NC(=O)c1ccccc1-c1ccccc1C(=O)O do in these assays?
Pf growth 96h: 19%; Shiga toxin inh: 2; Pf growth 48h: 8%; SARS PLP yeast: 4%; NS1 inh: 5%; Cycloheximide cs: -3

How did CCOc1ccccc1/C=C(/NC(=O)c1ccccc1)C(=O)N(CC)CC do in these assays?
Pf growth 96h: inconclusive; Shiga toxin inh: -2; Pf growth 48h: -30%; SARS PLP yeast: 21%; NS1 inh: 2%; Cycloheximide cs: 1

Results for CC(NC(=O)c1ccccc1NC(=O)CN1CCN(c2ccccc2O)CC1)c1ccccc1 (stereo not given) ?
Pf growth 96h: 13µM*; Pf growth 48h: 5.9µM*; SARS PLP yeast: -6%

Compound activity: PubChem BioAssay, National Center for Advancing Translational Sciences (NCATS)
